Laboratory results: PubChem BioAssay (NCATS)
Inconclusive results are not listed. Activity calls are given as the source filed them. Unless noted, calls come from the whole dose curve; as a rule, active = well fitted curve in the direction sought with a large enough effect; inconclusive = small, poorly fitted or top-dose-only effect, or another doubt; inactive = no such curve, though single readings can be large; an effect the other way counts as inactive or inconclusive.

Tests used:
[1] = S16 Schwann cell PMP22 intronic element firefly luciferase assay (AID 624032); note: nearly all actives have a fitted effect of over 30% in size; note: potency is the fitted concentration of half-maximal effect
Procedure, shortened: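 Luciferase reporter of PMP22 intronic-element expression in stably transfected S16 rat Schwann cells, read by ONE-Glo luminescence after 24 h compound exposure at 37 C. Activity scaled between DMSO (0%) and positive-control PTC124; concentration-effect curves quality-classified.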

[2] = target: Glutaminase kidney isoform, mitochondrial (Homo sapiens) (UniProt O94925); assay: qHTS for Inhibitors of Glutaminase (GLS): LOPAC Validation (AID 624146); note: nearly all actives have a fitted effect of over 60% in size; note: potency is the fitted concentration of half-maximal effect
Chain of Glutaminase kidney isoform, mitochondrial (Homo sapiens) (O94925 whole entry, looked up, canonical isoform): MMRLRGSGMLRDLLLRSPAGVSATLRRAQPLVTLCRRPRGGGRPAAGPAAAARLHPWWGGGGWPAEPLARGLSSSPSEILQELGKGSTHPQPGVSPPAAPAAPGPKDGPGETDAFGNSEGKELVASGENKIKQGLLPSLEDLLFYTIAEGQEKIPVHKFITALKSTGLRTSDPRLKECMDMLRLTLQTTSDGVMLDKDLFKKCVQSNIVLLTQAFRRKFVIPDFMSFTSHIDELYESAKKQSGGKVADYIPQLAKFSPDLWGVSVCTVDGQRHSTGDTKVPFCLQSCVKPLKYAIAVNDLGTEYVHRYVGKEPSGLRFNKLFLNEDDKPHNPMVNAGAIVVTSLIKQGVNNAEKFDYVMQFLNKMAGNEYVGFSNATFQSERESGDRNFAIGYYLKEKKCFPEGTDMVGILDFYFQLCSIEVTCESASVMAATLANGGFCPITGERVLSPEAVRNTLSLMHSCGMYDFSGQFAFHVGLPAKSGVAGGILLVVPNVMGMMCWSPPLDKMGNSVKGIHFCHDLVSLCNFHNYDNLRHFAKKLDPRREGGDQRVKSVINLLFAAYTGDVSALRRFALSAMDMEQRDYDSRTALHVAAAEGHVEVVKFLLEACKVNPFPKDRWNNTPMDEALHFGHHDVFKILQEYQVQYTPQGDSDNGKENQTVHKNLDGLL
Procedure, shortened: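 Assay buffer: 45 mM KH2PO4 pH 8.2, 0.02% Tween-20. hKGA acts on L-glutamine (1 mM solution added); product glutamate is reported by an oxidase/peroxidase Amplex Red coupling, with fluorescence taken at baseline and 30 min.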

[3] = target: Glucagon-like peptide 1 receptor (Homo sapiens) (UniProt P43220); assay: qHTS of GLP-1 Receptor Agonists: LOPAC Validation (AID 624148);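 note: luminescence from a luciferase reporter switched on by cAMP; 0% is about no effect; higher luminescence signal means agonism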
Chain of Glucagon-like peptide 1 receptor (Homo sapiens) (P43220 whole entry, looked up): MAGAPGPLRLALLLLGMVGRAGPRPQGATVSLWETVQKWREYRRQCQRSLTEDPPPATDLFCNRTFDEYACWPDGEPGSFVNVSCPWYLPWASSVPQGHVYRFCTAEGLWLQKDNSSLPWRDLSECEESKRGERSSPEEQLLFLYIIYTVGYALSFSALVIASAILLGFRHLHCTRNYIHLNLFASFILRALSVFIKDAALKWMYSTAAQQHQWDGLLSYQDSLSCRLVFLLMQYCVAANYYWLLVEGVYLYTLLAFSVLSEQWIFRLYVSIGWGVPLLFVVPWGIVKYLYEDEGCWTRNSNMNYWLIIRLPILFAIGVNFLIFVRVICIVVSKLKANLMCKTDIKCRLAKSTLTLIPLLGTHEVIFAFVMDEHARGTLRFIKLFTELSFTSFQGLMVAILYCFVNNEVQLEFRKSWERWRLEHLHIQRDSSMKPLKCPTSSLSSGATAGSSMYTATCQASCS
Procedure, shortened: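 Agonism scored as increased luciferase luminescence driven by cAMP in HEK293 clones carrying GLP-1R. Cells settled 12 hours, received compound for 4-6 hr at 37 deg C, 5% CO2, and were read after 12 min detection reagent at RT.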

[4] = qHTS of Nrf2 Activators: LOPAC Validation (AID 624149); note: 0% is about no effect
Procedure, shortened: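 ARE reporter activation measured in AREc32 firefly luciferase cells after 24 hr compound exposure; Steady-Glo luminescence.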

[5] = HTS Assay for Allosteric Antagonists of the Human D2 Dopamine Receptor: Hit Validation in HTRF (AID 624455);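 note: stable D1 dopamine receptor cell line scored for blocking the D1 response; % is set by controls: 0 for no effect and ±100 for the full control effect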
Procedure, shortened: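 Signal from an HTRF read-out in D1-expressing stable cells gave hit activity as inhibition of the D1 response.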

[6] = Cytotoxicity counterscreen for NFkB agonists and antagonists (AID 624476);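 note: cells exposed to compound for 48 hours; % is set by controls: 0 for no effect and ±100 for the full control effect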
[7] = qHTS Assay for Identification of Small Molecule Agonists for NFkB Signaling Pathway. (AID 624478);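 note: compounds tested together with TNF alpha at its EC50 of 10 pM; 0% is about no effect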
Procedure, shortened: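 Cells carrying an NFkB response element-driven beta-lactamase gene are co-treated with compound and 10 pM TNF alpha for 5 h, and reporter activity is then read as 460 and 530 nm fluorescence.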

[8] = qHTS Assay for Identification of Small Molecule Antagonists for NFkB Signaling Pathway. (AID 624479; calls by dose curve;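 note: pathway stimulated with TNF alpha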; note: potency is the fitted concentration of half-maximal effect)
[9] = target: Tumor necrosis factor (Homo sapiens) (UniProt P01375); assay: qHTS assay to identify small molecules that stimulate Tumor Necrosis Factor-alpha (TNF-alpha) secretion (AID 651757; active = well fitted curve in the direction sought with a large enough effect in the signal ratio; the % refers to the signal ratio; note: 0% is about no effect)
Chain of Tumor necrosis factor (Homo sapiens) (P01375 whole entry, looked up): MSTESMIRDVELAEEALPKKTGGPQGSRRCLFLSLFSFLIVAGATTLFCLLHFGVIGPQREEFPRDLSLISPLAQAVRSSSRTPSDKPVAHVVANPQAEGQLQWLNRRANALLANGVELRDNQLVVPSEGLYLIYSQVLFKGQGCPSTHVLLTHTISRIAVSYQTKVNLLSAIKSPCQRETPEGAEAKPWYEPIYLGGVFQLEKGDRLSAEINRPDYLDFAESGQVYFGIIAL
Procedure, shortened: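 Secreted TNF-alpha from compound-treated THP-1 cells (17 hrs, 37 C) was quantified with a homogeneous time-resolved fluorescence antibody assay.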

[10] = qHTS of Trypanosoma Brucei Inhibitors: LOPAC Validation (AID 624147); note: 0% is about no effect
Procedure, shortened: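 Quantitative HTS: titrated library compounds versus trypanosomal pyruvate kinase in TEA buffer (pH 7.2) containing KCl, MgCl2, BSA and Tween-20. Reactions were initiated with ADP, 130 uM final. Kinase-Glo Plus luminescence was read after 45 min at RT.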

[11] = S16 Schwann cell PMP22 intronic element beta-lactamase assay (AID 624044; calls by dose curve;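 note: 0% = DMSO and -100% = potassium clavulanate positive control; nearly all actives have a fitted effect of over 15% in size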)
Procedure, shortened: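 Rat S16 Schwann cells with beta-Lac driven by a PMP22 intronic element, compound-treated 24 h at 37 °C. LiveBLAzer FRET B/G read: 460 nm normalized to potassium clavulanate vs DMSO; 535 nm FRET as viability; concentration-effect curves classified.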

[12] = qHTS assay for small molecule disruptors of the mitochondrial membrane potential - 1 hr assay (AID 651754; calls by dose curve; note: nearly all actives have a fitted effect of over 35% in size; note: potency is the fitted concentration of half-maximal effect)
Procedure, shortened: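 Steps: seed HepG2 cells and let attach overnight; pin-transfer compound or vehicle; incubate 1 hr at 37C; add Mito-MPS dye for 30 min; read two-channel fluorescence for monomer and aggregate forms.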

[13] = qHTS assay for small molecule disruptors of the mitochondrial membrane potential - 5 hr assay (AID 651755; calls by dose curve; note: nearly all actives have a fitted effect of over 40% in size; note: potency is the fitted concentration of half-maximal effect)
Procedure, shortened: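 HepG2, 2,000 cells/well, overnight attach; cpd or DMSO 5 hr, 37C/5% CO2; Mito-MPS 30 min 37C; fluor 490/535 + 540/590 nm.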

[14] = qHTS assay for small molecule agonists of the antioxidant response element (ARE) signaling pathway (AID 651741; active = well fitted activation curve with a large enough effect in the signal ratio; the % refers to the signal ratio; note: potency is the fitted concentration of half-maximal effect)
Procedure, shortened: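 Seeding 2,000 ARE-bla HepG2 cells per well preceded a 5 h incubation at 37 C/5% CO2 and a 16 h compound exposure at 37 C. Beta-lactamase reporter activity was then quantified by fluorescence after 2 h with LiveBLAzer B/G FRET substrate.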

[15] = Cell Proliferation Assay against the TMD8 Cell Line (AID 651645); details: TMD8 DLBCL cell line proliferation/viability; at 46.1 µM (top of the series) unless noted;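 note: cells exposed to compound for 48 h before reading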
Procedure, shortened: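 Luminescent ATP read-out (CellTiter-Glo, 15 min RT) after 48 h compound exposure of log-growing TMD8 cells at 37C; percent activity scaled between DMSO as 100% and 9.2 uM bortezomib final as 0%.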

[16] = Cell Proliferation Assay against the HBL1 Cell Line (AID 651646); details: HBL1 DLBCL cells; at 46.1 µM (top of the series) unless noted;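 note: cells exposed to compound for 48 h before reading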
Procedure, shortened: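 Luminescent ATP read-out (CellTiter-Glo) after 48 h compound exposure of HBL1 cells at 37 °C; percent activity was scaled between DMSO as 100% and 9.2 uM bortezomib (final) as 0%.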

[17] = Cell Proliferation Assay against the TMD8 Cell Line (Caspase readout at 8 hrs) (AID 651713); note: potency is the fitted concentration of half-maximal effect
Procedure, shortened: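 Percent activity derived from Caspase-Glo signal, DMSO set to 0% and bortezomib (9.2 uM final) to 100%. TMD8 cells were exposed to compound for 8 h in RPMI with 5% FBS.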

[18] = qHTS assay for small molecule activators of the nuclear factor-kappa B (NF-kB) signaling pathway (AID 651749; active = well fitted activation curve with a large enough effect in the signal ratio; the % refers to the signal ratio; note: % of control where 0% means no effect); details: NF-kB-bla ME-180 cells, beta-lactamase FRET ratio, 16 h; stronger effect = higher value
Procedure, shortened: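 Stably transfected ME-180 line; NF-kB response element upstream of beta-lactamase. Treatment: compound or DMSO, 16 hr. Detection: fluorescent FRET substrate.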

[19] = Cell Proliferation Assay against the TMD8 Cell Line (Caspase readout at 16 hrs) (AID 651712)
Procedure, shortened: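 Apoptotic response of TMD8 cells was judged from caspase 3/7 activation following a 16 hour compound incubation at 37 °C. Luminescent signal was converted to percent activity, with DMSO set as 0% and 9.2 uM final bortezomib as 100%.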

COc1nc(C)nc(Cl)c1NC1=NCCN1
inactive: Potency [1] | Potency [2] | Potency [3] | outcome [4] | Potency [5]

Nc1nc2c(ncn2COC(CO)CO)c(=O)[nH]1
inactive: Potency [1] | Potency [2] | Potency [3] | outcome [4] | Potency [5]

CCCNCC(O)COc1ccccc1C(=O)CCc1ccccc1 (configuration not stated)
active: Potency [1] 25.6 µM
inactive: Potency [3] | outcome [4] | Potency [5]

COc1ccc(CCN(C)CCCC(C#N)(c2ccc(OC)c(OC)c2)C(C)C)cc1OC (configuration not stated)
inactive: Potency [1] | Potency [2] | outcome [4] | Potency [5] | Potency [6] | outcome [7] | Potency [8] | outcome [9]

CN(C)CCOC(c1ccccc1)c1ccccc1
inactive: Potency [1] | Potency [10] | Potency [3] | outcome [4] | Potency [5]

CC(C)NCC(O)c1ccc(O)c(O)c1 (configuration not stated)
inactive: Potency [11] | outcome [4] | Potency [5] | Potency [12] | Potency [13] | outcome [9]

Clc1ccccc1C(c1ccccc1)(c1ccccc1)n1ccnc1
inactive: Potency [11] | Potency [2] | Potency [3] | outcome [4] | Potency [5]

CN(Cc1cnc2nc(N)nc(N)c2n1)c1ccc(C(=O)N[C@@H](CCC(=O)O)C(=O)O)cc1
inactive: Potency [1] | Potency [2] | Potency [3] | outcome [4]
active: Potency [14] 0.154 µM

Cc1ccc(-c2cc(C(F)(F)F)nn2-c2ccc(S(N)(=O)=O)cc2)cc1
inactive: Potency [11] | outcome [7] | activation [18] -1.1% | outcome [9]
57.7% [at 92.2 µM]: viability (% of control) [15]
active: Potency [8] 43.2 µM | Potency [17] 54 µM | Potency [14] 66.8 µM | Potency [12] 42.2 µM | Potency [13] 42.2 µM
6.48% [at 92.2 µM]: viability, percent of control [16]

CCN1CCCC1CNC(=O)c1cc(S(=O)(=O)CC)c(N)cc1OC (configuration not stated)
inactive: Potency [2] | Potency [10] | Potency [3] | outcome [4] | Potency [5]

CC[N+](CC)(CC)CCOc1cccc(OCC[N+](CC)(CC)CC)c1OCC[N+](CC)(CC)CC
inactive: Potency [1] | Potency [2] | Potency [3] | outcome [4] | Potency [5]

CCOC(=O)Nc1ccc(NCc2ccc(F)cc2)nc1N
inactive: Potency [11] | Potency [10] | Potency [3] | outcome [4] | Potency [5]
active: Potency [2] 12.6 µM

O=C(CCCN1CCC(O)(c2ccc(Cl)cc2)CC1)c1ccc(F)cc1
inactive: Potency [2] | Potency [10] | Potency [3]

Cn1ccc2cc3c(cc21)CCN3C(=O)Nc1cccnc1
inactive: Potency [1] | Potency [10] | Potency [3] | outcome [4] | Potency [5] | Potency [6] | outcome [7] | Potency [8] | Potency [19] | Potency [17]
88.1%: viability, percent of control [16]
102%: viability (% of control) [15]

C[C@](N)(Cc1ccc(O)c(O)c1)C(=O)O
inactive: Potency [1] | Potency [2] | Potency [3] | outcome [4] | Potency [5] | activation [18] 0.934%

Cc1cc(C(C)(C)C)cc(C)c1CC1=NCCN1
inactive: Potency [1] | Potency [2] | Potency [3] | outcome [4] | Potency [5]

Cc1cnc(C(=O)NCCc2ccc(S(=O)(=O)NC(=O)NC3CCCCC3)cc2)cn1
inactive: Potency [1] | Potency [3] | outcome [4] | Potency [5]

CC1(CN2CCC(n3c(=O)[nH]c4ccccc43)CC2)OCc2ccccc2-n2cccc21 (configuration not stated)
inactive: outcome [7]
12.7%: viability (% of control) [15]
6.74%: viability, percent of control [16]

COc1cc2c(c(OC)c1OC)-c1ccc(OC)c(=O)cc1[C@@H](NC(C)=O)CC2
inactive: Potency [12] | Potency [13]

Clc1ccc(C(c2ccccc2Cl)C(Cl)Cl)cc1 (configuration not stated)
active: Potency [12] 29.8 µM | Potency [13] 37.6 µM
